Outcome and AC50 data for 19 compounds are collected here from PubChem BioAssay (EPA / NIEHS).

The target of assay [1] is CCAAT/enhancer-binding protein beta (Homo sapiens) (UniProt P17676). The assay can be described thus: ATG_C_EBP_CIS: Attagene CIS-FACTORIAL HepG2 Assay for human CCAAT/Enhancer Binding Protein (C/EBP) beta (AID 2282927). Particulars: HepG2 Attagene cis-factorial transcription factor reporter; actives raise or lower the signal. In outline:
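Following a 24 h incubation with test chemical, transfected HepG2 cells yielded RNA whose reporter transcripts were quantified by RT-PCR and fluorescent capillary electrophoresis, with DMSO serving as baseline for bidirectional fitting.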

Assay [2] can be described thus: ATG_CMV_CIS: Attagene CIS-FACTORIAL HepG2 Assay for human CMV (Internal Marker) (AID 2282928).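 Note: endpoint acts as a background internal control marker rather than a target.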 Particulars: HepG2 CMV promoter reporter, transcription factor profiling; actives raise or lower the signal. The method in brief:
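Bidirectional fits against DMSO are applied to reporter mRNA, read by RT-PCR with capillary electrophoresis, from HepG2 cells exposed 24 h. The endpoint serves as an internal CMV background marker within the cis-factorial reporter panel.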

Assay [3] is described as follows: ATG_DR4_LXR_CIS: Attagene CIS-FACTORIAL HepG2 Assay for human Liver X Receptor (LXR), DR4 submotif (AID 2282929). Particulars: HepG2 Attagene DR4 cis-reporter, mRNA transcription; actives raise or lower the signal. In outline:
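Transiently transfected HepG2 liver cells; cis-regulated reporters; 24 h dosing. RT-PCR plus CE read-out of reporter mRNA. DMSO baseline, bidirectional curve fitting.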

Assay [4] in a line: ATG_AP_1_CIS: Attagene CIS-FACTORIAL HepG2 Assay for human Activator Protein 1 (AP-1) (AID 2282931). Particulars: HepG2 Attagene cis-factorial AP-1 reporter mRNA; actives raise or lower the signal. The method in brief: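 We transfected HepG2 cells transiently with a set of cis-regulated reporter transcription units, dosed them for 24 h, and quantified reporter mRNA via RT-PCR and capillary electrophoresis, scoring gain or loss of signal relative to DMSO.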

Assay [5] in a line: ATG_AP_2_CIS: Attagene CIS-FACTORIAL HepG2 Assay for human Activator Protein 2 (AP-2) (AID 2282932). Particulars: HepG2 AP-2 cis-reporter, Attagene transcription factor profiling; actives raise or lower the signal. In outline:
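Assay in transfected HepG2 with promoter-regulated reporters, 24 h incubation after dosing. Signal is reporter mRNA fluorescence (RT-PCR, capillary electrophoresis), analysed for both increases and decreases relative to DMSO controls.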

A short description of assay [6]: ATG_BRE_CIS: Attagene CIS-FACTORIAL HepG2 Assay for human Bone Morphogenetic Protein (BMP) Response Element (BRE) (AID 2282933). Particulars: HepG2 BMP response element reporter, Attagene transcription factor profiling; actives raise or lower the signal. The method in brief: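 A HepG2 multiplex reporter system measured inducible reporter mRNA 24 h post-dosing. Detection: RT-PCR, 6-FAM primer extension, HpaI digestion, capillary electrophoresis. Activity fitted bidirectionally relative to DMSO.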

Assay [7] has as its target Retinoic acid receptor alpha (Homo sapiens) (UniProt P10276). The assay can be described thus: ATG_DR5_RAR_CIS: Attagene CIS-FACTORIAL HepG2 Assay for human Retinoic Acid Receptor Alpha (RARE), DR5 submotif (AID 2282934).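 For AC50: reporter responds to endogenous RAR alpha beta and gamma in HepG2 not RARA alone.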 Particulars: HepG2 Attagene cis-factorial RARE DR5 reporter, mRNA; actives raise or lower the signal. The method in brief:
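Endpoint fitted in both directions relative to DMSO as negative control. It reflects DR5 cis-element reporter mRNA induction in transiently transfected HepG2 cells, measured 24 h after dosing through RT-PCR and fluorescent capillary electrophoresis.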

The target in assay [8] is Transcription factor E2F1 (Homo sapiens) (UniProt Q01094). The assay can be described thus: ATG_E2F_CIS: Attagene CIS-FACTORIAL HepG2 Assay for human E2F Transcription Factor 1 (AID 2282935). Particulars: HepG2 Attagene cis-reporter, E2F reporter RNA transcripts; actives raise or lower the signal. In outline: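 In this cis-factorial format, endogenous factor activity drives transfected reporters in HepG2; transcripts collected at 24 h are quantified by fluorescence after RT-PCR and capillary separation.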

The target of assay [9] is Aryl hydrocarbon receptor (Homo sapiens) (UniProt P35869). The assay can be described thus: ATG_Ahr_CIS: Attagene CIS-FACTORIAL HepG2 Assay for human Aryl Hydrocarbon Receptor (Ahr) (AID 2282930). Particulars: HepG2 AhR cis-factorial reporter transcription; actives raise or lower the signal. The method in brief:
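Values derive from bidirectional fitting against DMSO negative control. Underlying signal: cis-element reporter mRNA in transiently transfected HepG2, harvested 24 h post-dose and measured by RT-PCR plus capillary electrophoresis.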

Active and inactive are the calls of the source. Rule for the calls: active = hit-call score of the fitted dose curve at least 0.9, where 1 is the maximum; inactive = score below 0.9.

Sequence of Transcription factor E2F1 (Homo sapiens) (Q01094 whole entry, looked up): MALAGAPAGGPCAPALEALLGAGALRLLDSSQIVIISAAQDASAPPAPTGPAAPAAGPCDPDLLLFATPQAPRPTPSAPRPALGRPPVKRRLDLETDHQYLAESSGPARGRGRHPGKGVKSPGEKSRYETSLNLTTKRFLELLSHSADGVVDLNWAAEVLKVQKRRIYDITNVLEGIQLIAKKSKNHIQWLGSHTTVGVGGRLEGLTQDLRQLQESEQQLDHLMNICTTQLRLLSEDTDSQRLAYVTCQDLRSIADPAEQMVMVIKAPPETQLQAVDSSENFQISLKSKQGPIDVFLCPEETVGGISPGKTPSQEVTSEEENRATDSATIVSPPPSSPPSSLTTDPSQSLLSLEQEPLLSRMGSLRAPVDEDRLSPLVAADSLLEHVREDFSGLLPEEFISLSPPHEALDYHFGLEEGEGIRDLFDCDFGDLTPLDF
Sequence of Aryl hydrocarbon receptor (Homo sapiens) (P35869 whole entry, looked up): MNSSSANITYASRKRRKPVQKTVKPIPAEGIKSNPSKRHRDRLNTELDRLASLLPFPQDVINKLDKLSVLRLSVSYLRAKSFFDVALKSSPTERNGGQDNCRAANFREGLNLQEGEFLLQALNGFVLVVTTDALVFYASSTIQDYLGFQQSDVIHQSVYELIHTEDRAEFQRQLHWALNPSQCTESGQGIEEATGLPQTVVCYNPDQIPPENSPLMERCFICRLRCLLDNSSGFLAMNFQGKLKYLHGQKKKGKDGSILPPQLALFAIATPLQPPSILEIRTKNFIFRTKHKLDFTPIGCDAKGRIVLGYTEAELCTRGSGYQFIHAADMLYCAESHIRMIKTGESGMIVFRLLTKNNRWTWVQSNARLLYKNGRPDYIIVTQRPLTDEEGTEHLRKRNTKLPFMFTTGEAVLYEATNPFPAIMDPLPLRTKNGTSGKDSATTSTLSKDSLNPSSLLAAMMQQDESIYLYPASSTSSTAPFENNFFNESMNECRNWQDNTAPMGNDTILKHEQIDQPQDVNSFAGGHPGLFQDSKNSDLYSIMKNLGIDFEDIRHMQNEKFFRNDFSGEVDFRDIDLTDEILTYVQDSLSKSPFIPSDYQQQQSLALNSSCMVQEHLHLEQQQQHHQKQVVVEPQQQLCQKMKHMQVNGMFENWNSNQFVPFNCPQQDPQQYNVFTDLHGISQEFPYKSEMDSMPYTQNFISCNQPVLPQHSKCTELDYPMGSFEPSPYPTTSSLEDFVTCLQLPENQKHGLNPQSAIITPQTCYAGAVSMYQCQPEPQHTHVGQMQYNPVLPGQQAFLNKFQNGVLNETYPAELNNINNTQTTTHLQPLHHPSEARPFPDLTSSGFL
Sequence of CCAAT/enhancer-binding protein beta (Homo sapiens) (P17676 whole entry, looked up): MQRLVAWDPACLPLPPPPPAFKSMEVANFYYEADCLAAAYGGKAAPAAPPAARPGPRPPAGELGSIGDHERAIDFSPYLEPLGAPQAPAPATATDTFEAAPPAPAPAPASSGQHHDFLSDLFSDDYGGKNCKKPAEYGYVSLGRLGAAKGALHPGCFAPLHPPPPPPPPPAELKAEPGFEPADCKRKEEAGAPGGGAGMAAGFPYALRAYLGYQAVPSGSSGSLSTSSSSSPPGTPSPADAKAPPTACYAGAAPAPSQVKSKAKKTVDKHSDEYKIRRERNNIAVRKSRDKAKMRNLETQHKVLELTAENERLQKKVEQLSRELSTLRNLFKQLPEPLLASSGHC
Sequence of Retinoic acid receptor alpha (Homo sapiens) (P10276 whole entry, looked up): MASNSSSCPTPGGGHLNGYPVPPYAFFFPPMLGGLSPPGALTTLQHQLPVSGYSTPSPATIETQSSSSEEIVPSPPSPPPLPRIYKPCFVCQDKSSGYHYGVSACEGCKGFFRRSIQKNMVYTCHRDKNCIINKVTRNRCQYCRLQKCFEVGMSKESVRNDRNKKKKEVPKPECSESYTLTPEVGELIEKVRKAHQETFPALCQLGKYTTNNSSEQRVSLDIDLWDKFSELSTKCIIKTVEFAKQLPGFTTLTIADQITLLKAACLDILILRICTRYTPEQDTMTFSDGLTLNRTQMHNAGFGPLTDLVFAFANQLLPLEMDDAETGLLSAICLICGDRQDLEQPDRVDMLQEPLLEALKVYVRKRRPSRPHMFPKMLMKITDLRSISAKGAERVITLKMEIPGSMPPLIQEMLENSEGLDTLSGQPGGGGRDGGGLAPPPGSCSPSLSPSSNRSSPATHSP

On to `CCCCCCCCCCCCCCCC(=O)OCC`, for which the result in assay [1], in [2], in assay [3], in [4], in [5] and in assay [6] was inactive. In addition, the outcome in [7] and in assay [8] was inactive.
As to `CC(=O)c1ccc2c(c1)CCCC2`, the outcome in [1], in assay [2], in assay [3], in [9], in assay [4] and in [5] was inactive. Moreover, the call in assay [6], in [7] and in assay [8] was inactive.
Turning to `COC(=O)c1sccc1S(N)(=O)=O`, the outcome in assay [1], in [2], in [3], in assay [9], in [5] and in assay [6] was inactive. In addition, the call in [7] and in assay [8] was inactive.
As a reminder, the AC50 is the concentration at which the activity in the assay is half-maximal. Turning to `CCN(CCO)c1cccc(C)c1`, the result in assay [1], in assay [2], in assay [3], in assay [4], in assay [5] and in assay [6] was inactive. The call in [7] was inactive. In addition, the AC50 in assay [9] was 55 µM (active).
On to `COC(=O)C1=C(C)NC(C)=C(C(=O)OCC(C)C)C1c1ccccc1[N+](=O)[O-]` (stereo not given), for which the outcome in [1], in [2], in [3], in assay [9], in [4] and in assay [5] was inactive. For the same compound, the compound was classed as inactive in assay [6], in [7] and in [8].
With `O=C(O)CC(C(=O)O)C(CC(=O)O)C(=O)O` (stereo not given), the result in assay [1], in assay [2], in assay [3], in assay [9], in assay [4] and in assay [5] was inactive. In addition, the result in assay [6], in assay [7] and in assay [8] was inactive.
On to `C1=Cc2ccccc2C1`, for which the outcome in assay [1], in assay [2], in [3], in assay [4], in assay [5] and in [6] was inactive. Further, the outcome in assay [7] and in assay [8] was inactive. The AC50 in assay [9] is 5.55 µM (active).
In the case of `CCCCCCCCC(=O)OCC`, the result in [1], in assay [2], in assay [3], in assay [9], in assay [4] and in assay [5] was inactive. Moreover, the compound was classed as inactive in [6], in assay [7] and in assay [8].
In the case of `O=C1CCCCCCCCCCC(=O)OCCO1`, the result in [1], in assay [2], in assay [3], in assay [9], in [4] and in [5] was inactive. The compound was called inactive in assay [6], in assay [7] and in assay [8].
For the compound `COCCOCCOCCOCCOC`, the result in assay [1], in assay [2], in [3], in assay [9], in [4] and in assay [5] was inactive. Also, the result in assay [6], in assay [7] and in [8] was inactive.
As to `CCOC(=O)[C@H](C)O`, the result in assay [1], in [2], in [3], in [9], in assay [4] and in assay [6] was inactive. In addition, the compound was called inactive in [7] and in [8].
For the compound `CC(C)c1ccc(C=O)cc1`, the call in [2], in assay [3], in assay [9], in [4], in [5] and in assay [6] was inactive. In addition, the result in [7] and in assay [8] was inactive.
As to `OCCN(CCO)c1ccccc1`, the result in assay [1], in assay [2], in assay [3], in assay [4], in assay [5] and in [6] was inactive. For the same compound, the call in assay [7] was inactive. Moreover, the concentration at half-maximal activity (AC50) in [9] was 13.7 µM (active).
As to `Clc1nc2ccccc2s1`, the result in [1], in [2], in assay [3], in assay [9], in assay [4] and in [5] was inactive. Also, the compound was classed as inactive in [6], in assay [7] and in assay [8].
`C1=CCCC1`: the compound was called inactive in assay [2], in [3], in assay [9], in [4], in assay [5] and in [6]. Further, the compound was classed as inactive in [7] and in [8].
As to `O=C(Oc1ccccc1)c1ccc2ccccc2c1O`, the result in [1], in assay [2], in assay [3], in assay [5], in assay [7] and in assay [8] was inactive. Besides, the concentration at half-maximal activity (AC50) in assay [9] was 17 µM (active); in [4], 97.4 µM (active).
For the compound `CCCCCC/C=C\CCCCCCCC(=O)O`, the outcome in [1], in assay [2], in assay [9], in [4], in assay [5] and in assay [6] was inactive. Besides, in [7], the AC50 is 34.2 µM (active).
Take `Nc1nc2ccccc2[nH]1`: the result in assay [1], in assay [2], in assay [3], in [4], in assay [5] and in [6] was inactive. Besides, the compound was called inactive in assay [7] and in assay [8]. Moreover, in assay [9], the AC50 was 28.6 µM (active).
For `CC(C)c1ccc2c(C(C)C)cc(C(C)C)c(S(=O)(=O)O)c2c1`, the outcome in assay [1], in assay [2], in assay [3], in assay [9], in assay [5] and in assay [6] was inactive. Moreover, the result in [7] and in assay [8] was inactive.
